Experimental data published in paper PMC7862700, “An all-to-all approach to the identification of sequence-specific readers for epigenetic DNA modifications on cytosine”.

Key:
Assay in all cases: DAPPL (digital affinity profiling via proximity ligation, sequencing); 10 mM Tris-HCl pH 7.5, 50 mM NaCl, 1 mM DTT, 4% glycerol, room temperature, 30 min; GST-TFs on glutathione beads, 16-mer random dsDNA library, 0.1% formaldehyde crosslink after washing; high values mean tight binding
FEV = biological target: T1, FEV (Homo sapiens, UniProt Q99581 1-238); settings: protein: recombinant; tags: N-terminal GST; dsDNA, one strand shown
T1 sequence: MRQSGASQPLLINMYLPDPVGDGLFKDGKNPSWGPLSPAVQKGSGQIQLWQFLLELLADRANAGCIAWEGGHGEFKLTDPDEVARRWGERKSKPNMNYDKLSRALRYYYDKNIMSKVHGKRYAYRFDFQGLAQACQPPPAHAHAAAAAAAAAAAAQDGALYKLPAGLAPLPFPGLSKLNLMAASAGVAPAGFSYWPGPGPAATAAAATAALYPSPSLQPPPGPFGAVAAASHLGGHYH
Procedure, shortened: (§1)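 Human transcription factors were made in yeast as GST fusions, captured on glutathione beads and barcoded with DNA. With a tag-only sample included, the pool was incubated with 200 nmole of a random double-stranded 16-mer DNA library in Tris/NaCl/DTT/glycerol buffer at room temperature for 30 min, then crosslinked with 0.1% formaldehyde after washing, ligated by proximity, amplified and sequenced. For binding signal, each hexamer's read frequency for a factor is divided by its frequency for the tag-only sample.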

ETV5 = ETV5 (Homo sapiens, UniProt P41161 1-510); settings: protein: recombinant; tags: N-terminal GST; dsDNA, one strand shown
ETV5, sequence (P41161 whole entry): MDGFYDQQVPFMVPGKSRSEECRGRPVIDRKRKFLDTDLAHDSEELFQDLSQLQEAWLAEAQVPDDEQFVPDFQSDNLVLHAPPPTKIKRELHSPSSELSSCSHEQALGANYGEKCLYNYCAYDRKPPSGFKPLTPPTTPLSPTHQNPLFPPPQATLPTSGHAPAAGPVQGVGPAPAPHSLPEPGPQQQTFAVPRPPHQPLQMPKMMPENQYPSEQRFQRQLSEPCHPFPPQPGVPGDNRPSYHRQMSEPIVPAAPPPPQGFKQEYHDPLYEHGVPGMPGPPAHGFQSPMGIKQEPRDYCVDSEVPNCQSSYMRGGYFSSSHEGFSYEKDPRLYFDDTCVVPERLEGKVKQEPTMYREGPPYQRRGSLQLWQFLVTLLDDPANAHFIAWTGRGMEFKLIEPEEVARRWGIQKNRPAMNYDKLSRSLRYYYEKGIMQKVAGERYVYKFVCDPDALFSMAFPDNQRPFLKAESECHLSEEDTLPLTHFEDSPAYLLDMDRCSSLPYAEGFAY
Procedure, shortened: as §1

HSF1 = HSF1 (Homo sapiens, UniProt Q00613 1-529); settings: protein: recombinant; tags: N-terminal GST; chain copies: 3; dsDNA, one strand shown
HSF1, sequence (Q00613 whole entry): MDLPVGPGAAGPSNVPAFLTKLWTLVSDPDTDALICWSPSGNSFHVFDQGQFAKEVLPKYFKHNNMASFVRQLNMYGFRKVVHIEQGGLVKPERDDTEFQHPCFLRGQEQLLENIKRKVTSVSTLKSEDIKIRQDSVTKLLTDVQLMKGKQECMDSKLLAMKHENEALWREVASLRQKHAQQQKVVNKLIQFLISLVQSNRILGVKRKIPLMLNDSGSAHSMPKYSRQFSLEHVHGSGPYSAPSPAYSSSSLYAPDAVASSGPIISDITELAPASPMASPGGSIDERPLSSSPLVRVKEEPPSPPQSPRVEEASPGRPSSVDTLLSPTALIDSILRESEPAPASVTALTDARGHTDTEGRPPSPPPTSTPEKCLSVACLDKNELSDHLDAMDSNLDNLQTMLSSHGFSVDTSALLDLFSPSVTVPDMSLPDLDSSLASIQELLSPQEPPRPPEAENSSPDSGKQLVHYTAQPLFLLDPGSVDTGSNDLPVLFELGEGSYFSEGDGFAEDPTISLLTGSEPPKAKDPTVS
Procedure, shortened: as §1

SPIC = biological target: T2, SPIC (Homo sapiens, UniProt Q8N5J4 1-248); settings: protein: recombinant; tags: N-terminal GST; dsDNA, one strand shown
T2 sequence: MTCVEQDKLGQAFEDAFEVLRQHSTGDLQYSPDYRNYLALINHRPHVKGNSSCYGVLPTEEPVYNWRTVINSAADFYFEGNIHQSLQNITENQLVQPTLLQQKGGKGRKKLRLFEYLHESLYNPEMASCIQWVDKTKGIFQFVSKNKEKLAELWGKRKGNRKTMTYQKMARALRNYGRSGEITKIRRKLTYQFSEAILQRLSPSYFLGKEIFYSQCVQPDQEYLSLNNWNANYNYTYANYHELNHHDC
Procedure, shortened: as §1

ELF4 = ELF4 (Homo sapiens, UniProt Q99607 1-663); settings: protein: recombinant; tags: N-terminal GST; dsDNA, one strand shown
ELF4, sequence (Q99607 whole entry): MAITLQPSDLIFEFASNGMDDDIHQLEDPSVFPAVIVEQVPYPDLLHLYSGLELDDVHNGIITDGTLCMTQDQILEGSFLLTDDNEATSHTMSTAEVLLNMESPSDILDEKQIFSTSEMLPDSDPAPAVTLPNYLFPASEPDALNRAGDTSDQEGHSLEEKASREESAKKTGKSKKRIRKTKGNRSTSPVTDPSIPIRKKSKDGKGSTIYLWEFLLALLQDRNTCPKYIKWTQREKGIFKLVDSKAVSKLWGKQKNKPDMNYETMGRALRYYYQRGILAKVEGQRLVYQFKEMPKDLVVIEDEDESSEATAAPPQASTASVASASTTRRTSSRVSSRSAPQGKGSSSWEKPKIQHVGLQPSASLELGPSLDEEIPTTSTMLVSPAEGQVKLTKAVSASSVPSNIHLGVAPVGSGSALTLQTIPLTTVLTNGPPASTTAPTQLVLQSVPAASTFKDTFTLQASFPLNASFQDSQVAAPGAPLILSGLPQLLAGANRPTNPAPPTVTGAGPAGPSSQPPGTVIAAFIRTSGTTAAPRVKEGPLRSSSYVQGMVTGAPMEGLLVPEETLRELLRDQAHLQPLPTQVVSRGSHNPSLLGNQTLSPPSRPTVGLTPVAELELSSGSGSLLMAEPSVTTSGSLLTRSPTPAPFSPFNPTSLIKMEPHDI
Procedure, shortened: as §1

ELK4 = biological target: T3, ELK4 (Homo sapiens, UniProt P28324-2 1-405); settings: protein: recombinant; tags: N-terminal GST; dsDNA, one strand shown
T3 sequence: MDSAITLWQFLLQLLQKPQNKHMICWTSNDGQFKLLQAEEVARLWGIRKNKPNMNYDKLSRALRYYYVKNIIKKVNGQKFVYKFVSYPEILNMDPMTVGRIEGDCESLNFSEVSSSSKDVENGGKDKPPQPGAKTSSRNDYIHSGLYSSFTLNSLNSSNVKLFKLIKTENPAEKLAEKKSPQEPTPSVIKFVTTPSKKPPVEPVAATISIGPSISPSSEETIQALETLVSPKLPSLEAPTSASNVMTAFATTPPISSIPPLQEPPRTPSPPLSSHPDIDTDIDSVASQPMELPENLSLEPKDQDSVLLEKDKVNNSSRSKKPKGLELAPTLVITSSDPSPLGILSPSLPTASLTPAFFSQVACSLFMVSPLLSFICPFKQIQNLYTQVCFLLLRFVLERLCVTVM
Procedure, shortened: as §1

ETV2 = biological target: T4, ETV2 (Homo sapiens, UniProt O00321 1-342); settings: protein: recombinant; tags: N-terminal GST; dsDNA, one strand shown
T4 sequence: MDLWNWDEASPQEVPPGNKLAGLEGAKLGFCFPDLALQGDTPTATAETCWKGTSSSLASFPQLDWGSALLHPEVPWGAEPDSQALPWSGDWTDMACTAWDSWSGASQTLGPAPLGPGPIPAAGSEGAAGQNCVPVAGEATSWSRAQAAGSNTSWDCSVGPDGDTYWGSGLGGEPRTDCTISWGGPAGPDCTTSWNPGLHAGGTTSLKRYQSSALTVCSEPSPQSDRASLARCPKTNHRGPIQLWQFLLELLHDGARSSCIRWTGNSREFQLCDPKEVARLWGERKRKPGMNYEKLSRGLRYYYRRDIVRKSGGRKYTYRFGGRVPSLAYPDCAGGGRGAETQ
Procedure, shortened: as §1

ELF3 = biological target: T5, ELF3 (Homo sapiens, UniProt P78545 1-371); settings: protein: recombinant; tags: N-terminal GST; dsDNA, one strand shown
T5 sequence: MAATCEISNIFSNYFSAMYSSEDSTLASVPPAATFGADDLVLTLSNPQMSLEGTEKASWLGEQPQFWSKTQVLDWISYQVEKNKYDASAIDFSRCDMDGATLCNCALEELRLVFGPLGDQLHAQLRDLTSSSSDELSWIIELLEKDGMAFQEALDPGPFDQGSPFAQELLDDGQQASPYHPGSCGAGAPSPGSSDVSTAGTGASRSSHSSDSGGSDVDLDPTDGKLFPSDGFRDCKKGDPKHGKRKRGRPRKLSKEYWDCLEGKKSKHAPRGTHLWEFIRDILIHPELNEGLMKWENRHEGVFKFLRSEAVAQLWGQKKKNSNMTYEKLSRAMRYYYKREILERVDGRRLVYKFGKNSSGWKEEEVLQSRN
Procedure, shortened: as §1

CRX = CRX (Homo sapiens, UniProt O43186 1-299); settings: protein: recombinant; tags: N-terminal GST; dsDNA, one strand shown
CRX, sequence (O43186 whole entry): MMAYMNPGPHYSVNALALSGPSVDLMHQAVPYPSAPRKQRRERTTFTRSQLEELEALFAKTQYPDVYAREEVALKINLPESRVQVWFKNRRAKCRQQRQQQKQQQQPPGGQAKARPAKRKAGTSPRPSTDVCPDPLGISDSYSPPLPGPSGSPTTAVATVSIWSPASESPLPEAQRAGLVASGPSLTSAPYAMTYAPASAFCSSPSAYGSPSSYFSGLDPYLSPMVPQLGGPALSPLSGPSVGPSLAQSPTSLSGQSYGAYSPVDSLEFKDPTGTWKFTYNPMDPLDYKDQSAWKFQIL
Procedure, shortened: as §1

ETV1 = ETV1 (Homo sapiens, UniProt P50549 1-477); settings: protein: recombinant; tags: N-terminal GST; dsDNA, one strand shown
ETV1, sequence (P50549 whole entry): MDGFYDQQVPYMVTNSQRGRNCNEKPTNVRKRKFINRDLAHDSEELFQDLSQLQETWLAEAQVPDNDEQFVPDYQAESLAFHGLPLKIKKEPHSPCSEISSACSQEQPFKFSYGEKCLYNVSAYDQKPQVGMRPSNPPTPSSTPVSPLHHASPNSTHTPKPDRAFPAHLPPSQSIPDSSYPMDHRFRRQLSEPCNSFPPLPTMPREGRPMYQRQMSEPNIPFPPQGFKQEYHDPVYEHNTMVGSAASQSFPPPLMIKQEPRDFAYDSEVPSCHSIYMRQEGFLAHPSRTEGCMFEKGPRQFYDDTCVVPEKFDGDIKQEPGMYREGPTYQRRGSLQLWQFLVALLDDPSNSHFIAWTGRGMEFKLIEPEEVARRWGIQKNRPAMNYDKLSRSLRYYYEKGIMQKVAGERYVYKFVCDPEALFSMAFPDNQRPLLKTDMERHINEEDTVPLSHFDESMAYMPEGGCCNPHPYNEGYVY
Procedure, shortened: as §1

ERF = biological target: T6, ERF (Homo sapiens, UniProt P50548 1-548); settings: protein: recombinant; tags: N-terminal GST; dsDNA, one strand shown
T6 sequence: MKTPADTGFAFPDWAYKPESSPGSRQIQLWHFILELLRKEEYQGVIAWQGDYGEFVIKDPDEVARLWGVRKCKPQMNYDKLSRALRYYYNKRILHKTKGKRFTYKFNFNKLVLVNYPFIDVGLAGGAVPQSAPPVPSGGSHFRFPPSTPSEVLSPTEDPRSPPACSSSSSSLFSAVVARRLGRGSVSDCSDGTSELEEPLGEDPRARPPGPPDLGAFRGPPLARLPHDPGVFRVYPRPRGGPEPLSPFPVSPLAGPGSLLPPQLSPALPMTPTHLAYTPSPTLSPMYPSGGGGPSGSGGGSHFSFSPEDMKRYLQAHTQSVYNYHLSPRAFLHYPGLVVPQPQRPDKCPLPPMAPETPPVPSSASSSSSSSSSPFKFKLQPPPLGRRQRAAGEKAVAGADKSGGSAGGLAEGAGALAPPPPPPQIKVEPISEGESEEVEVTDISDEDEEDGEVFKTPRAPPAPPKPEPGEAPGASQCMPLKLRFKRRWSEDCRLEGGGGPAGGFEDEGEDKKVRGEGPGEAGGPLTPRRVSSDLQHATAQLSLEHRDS
Procedure, shortened: as §1

ETV3L = biological target: T7, ETV3L (Homo sapiens, UniProt Q6ZN32 1-361); settings: protein: recombinant; tags: N-terminal GST; dsDNA, one strand shown
T7 sequence: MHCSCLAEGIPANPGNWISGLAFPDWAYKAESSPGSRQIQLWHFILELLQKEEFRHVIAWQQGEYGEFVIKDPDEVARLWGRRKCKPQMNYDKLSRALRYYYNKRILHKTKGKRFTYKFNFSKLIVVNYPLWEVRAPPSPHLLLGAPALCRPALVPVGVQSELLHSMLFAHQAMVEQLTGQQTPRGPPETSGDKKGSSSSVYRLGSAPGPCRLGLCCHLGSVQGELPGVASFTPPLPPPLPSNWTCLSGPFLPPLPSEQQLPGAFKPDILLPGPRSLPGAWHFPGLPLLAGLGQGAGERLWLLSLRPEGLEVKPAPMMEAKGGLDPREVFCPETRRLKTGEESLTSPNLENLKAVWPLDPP
Procedure, shortened: as §1

ETS2 = biological target: T8, ETS2 (Homo sapiens, UniProt P15036 1-469); settings: protein: recombinant; tags: N-terminal GST; dsDNA, one strand shown
T8 sequence: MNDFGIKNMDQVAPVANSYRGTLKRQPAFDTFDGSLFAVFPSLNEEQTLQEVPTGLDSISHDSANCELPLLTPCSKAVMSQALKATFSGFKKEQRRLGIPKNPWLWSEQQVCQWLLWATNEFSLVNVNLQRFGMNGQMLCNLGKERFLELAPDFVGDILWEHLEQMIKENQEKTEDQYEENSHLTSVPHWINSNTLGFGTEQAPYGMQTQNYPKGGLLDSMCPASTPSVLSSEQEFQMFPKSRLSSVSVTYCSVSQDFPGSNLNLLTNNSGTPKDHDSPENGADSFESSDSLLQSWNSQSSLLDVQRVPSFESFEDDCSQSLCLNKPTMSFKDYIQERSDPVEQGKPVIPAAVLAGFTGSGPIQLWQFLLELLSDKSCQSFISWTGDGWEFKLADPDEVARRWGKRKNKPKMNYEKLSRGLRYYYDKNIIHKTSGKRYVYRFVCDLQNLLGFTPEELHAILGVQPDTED
Procedure, shortened: as §1

SPDEF = biological target: T9, SPDEF (Homo sapiens, UniProt O95238 1-335); settings: protein: recombinant; tags: N-terminal GST; dsDNA, one strand shown
T9 sequence: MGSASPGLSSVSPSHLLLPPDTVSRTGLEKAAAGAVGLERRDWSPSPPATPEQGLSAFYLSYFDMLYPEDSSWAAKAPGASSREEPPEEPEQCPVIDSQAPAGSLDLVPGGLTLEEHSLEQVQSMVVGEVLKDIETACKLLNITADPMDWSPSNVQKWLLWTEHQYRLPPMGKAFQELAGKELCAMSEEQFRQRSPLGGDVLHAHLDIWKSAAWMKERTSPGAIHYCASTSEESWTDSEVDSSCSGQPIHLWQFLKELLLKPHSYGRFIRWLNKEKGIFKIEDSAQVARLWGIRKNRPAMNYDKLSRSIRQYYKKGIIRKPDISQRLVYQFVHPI
Procedure, shortened: as §1

ETV7 = biological target: T10, ETV7 (Homo sapiens, UniProt Q9Y603 1-341); settings: protein: recombinant; tags: N-terminal GST; dsDNA, one strand shown
T10 sequence: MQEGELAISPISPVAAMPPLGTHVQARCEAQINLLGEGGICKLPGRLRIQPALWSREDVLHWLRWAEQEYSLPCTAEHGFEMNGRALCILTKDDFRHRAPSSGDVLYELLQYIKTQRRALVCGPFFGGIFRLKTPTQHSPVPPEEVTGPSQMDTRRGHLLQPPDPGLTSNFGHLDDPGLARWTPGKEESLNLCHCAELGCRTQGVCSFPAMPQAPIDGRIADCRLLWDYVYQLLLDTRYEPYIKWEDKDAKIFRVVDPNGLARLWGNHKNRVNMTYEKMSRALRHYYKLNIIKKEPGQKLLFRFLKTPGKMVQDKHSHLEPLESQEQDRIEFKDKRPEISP
Procedure, shortened: as §1

ELF5 = biological target: T11, ELF5 (Homo sapiens, UniProt Q9UKW6-2 1-255); settings: protein: recombinant; tags: N-terminal GST; dsDNA, one strand shown
T11 sequence: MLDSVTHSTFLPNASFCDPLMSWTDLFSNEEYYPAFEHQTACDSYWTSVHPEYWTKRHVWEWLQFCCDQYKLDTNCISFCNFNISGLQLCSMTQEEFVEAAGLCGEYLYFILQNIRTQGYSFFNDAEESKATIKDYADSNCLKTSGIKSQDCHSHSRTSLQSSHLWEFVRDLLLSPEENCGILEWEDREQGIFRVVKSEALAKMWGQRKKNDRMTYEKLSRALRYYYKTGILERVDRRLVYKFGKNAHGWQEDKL
Procedure, shortened: as §1

ETV3 = biological target: T12, ETV3 (Homo sapiens, UniProt P41162-2 1-143); settings: protein: recombinant; tags: N-terminal GST; dsDNA, one strand shown
T12 sequence: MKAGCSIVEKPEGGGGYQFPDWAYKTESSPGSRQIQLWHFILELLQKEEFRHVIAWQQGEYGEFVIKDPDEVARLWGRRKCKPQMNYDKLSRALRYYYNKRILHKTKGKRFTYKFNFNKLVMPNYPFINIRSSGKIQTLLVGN
Procedure, shortened: as §1

ETV6 = ETV6 (Homo sapiens, UniProt P41212 1-452); settings: protein: recombinant; tags: N-terminal GST; dsDNA, one strand shown
ETV6, sequence (P41212 whole entry): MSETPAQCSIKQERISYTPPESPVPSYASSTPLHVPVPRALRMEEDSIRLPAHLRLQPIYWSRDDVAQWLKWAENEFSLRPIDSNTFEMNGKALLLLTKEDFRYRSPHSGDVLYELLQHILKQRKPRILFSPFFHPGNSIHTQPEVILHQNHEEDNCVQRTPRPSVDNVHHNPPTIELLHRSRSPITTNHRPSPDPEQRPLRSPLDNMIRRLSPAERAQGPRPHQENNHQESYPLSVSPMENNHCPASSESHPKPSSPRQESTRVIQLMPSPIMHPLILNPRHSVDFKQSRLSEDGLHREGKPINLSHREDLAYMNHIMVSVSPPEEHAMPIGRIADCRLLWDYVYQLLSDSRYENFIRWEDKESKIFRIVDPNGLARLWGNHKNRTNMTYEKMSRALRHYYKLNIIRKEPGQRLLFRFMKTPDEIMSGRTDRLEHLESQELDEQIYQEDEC
Procedure, shortened: as §1

Which binding signal (FEV) does the source give for ATTATA here?
The binding signal was 1.32 fold enrichment (6-mer frequency, TF over GST control).

What about the binding signal (ETV5) of the same sequence?
The binding signal was 1.29 fold enrichment (6-mer frequency, TF over GST control).

What about the binding signal (HSF1) of the same sequence?
The binding signal was 2.05 fold enrichment (6-mer frequency, TF over GST control).

And the binding signal (SPIC)?
Its binding signal is 1.36 fold enrichment (6-mer frequency, TF over GST control).

What about the binding signal (ELF4) of the same sequence?
The binding signal was 1.24 fold enrichment (6-mer frequency, TF over GST control).

And the binding signal (ELK4)?
Its binding signal is 1.29 fold enrichment (6-mer frequency, TF over GST control).

And the binding signal (ETV2)?
Its binding signal is 1.42 fold enrichment (6-mer frequency, TF over GST control).

And the binding signal (ELF3)?
Its binding signal is 1.39 fold enrichment (6-mer frequency, TF over GST control).

What about the binding signal (CRX) of the same sequence?
Its binding signal is 3.2 fold enrichment (6-mer frequency, TF over GST control).

And the binding signal (ETV1)?
The binding signal was 1.3 fold enrichment (6-mer frequency, TF over GST control).

What about the binding signal (ERF) of the same sequence?
The binding signal was 1.3 fold enrichment (6-mer frequency, TF over GST control).

What about the binding signal (ETV3L) of the same sequence?
Its binding signal is 1.33 fold enrichment (6-mer frequency, TF over GST control).

And the binding signal (ETS2)?
Its binding signal is 1.37 fold enrichment (6-mer frequency, TF over GST control).

And the binding signal (SPDEF)?
The binding signal was 1.23 fold enrichment (6-mer frequency, TF over GST control).

And the binding signal (ETV7)?
The binding signal was 1.37 fold enrichment (6-mer frequency, TF over GST control).

What about the binding signal (ELF5) of the same sequence?
Its binding signal is 1.24 fold enrichment (6-mer frequency, TF over GST control).

And the binding signal (ETV3)?
Its binding signal is 1.28 fold enrichment (6-mer frequency, TF over GST control).

And the binding signal (ETV6)?
The binding signal was 1.3 fold enrichment (6-mer frequency, TF over GST control).
